Source: PubChem BioAssay
This excerpt belongs to a sample that is enriched for hits.
SF-1 inh: inhibitors of human nuclear receptor SF-1 | Q13285 | CHO-K1 Gal4-SF-1 LBD luciferase reporter | inhibition, % at 10 µM | hit rate 0.55% among 65,000;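 active means inhibition above the mean inhibition of all tested compounds plus 3 SD, cut at about 48% in these data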
Target sequence (Q13285 whole entry, looked up, the tested form may be a part): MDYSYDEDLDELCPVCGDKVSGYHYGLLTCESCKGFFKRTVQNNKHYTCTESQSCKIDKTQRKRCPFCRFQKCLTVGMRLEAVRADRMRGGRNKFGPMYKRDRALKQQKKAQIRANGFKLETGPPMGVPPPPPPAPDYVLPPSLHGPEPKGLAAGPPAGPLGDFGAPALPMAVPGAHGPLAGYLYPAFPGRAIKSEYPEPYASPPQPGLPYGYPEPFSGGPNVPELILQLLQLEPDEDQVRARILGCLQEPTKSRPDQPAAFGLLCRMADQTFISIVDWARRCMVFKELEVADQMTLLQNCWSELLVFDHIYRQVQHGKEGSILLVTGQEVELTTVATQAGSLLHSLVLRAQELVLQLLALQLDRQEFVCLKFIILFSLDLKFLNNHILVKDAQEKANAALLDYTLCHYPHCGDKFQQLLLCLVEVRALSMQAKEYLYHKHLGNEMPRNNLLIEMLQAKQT
Each line names hits and unclear results; the compound was inactive in the other large screens.

COc1ccc(C)cc1NC(=O)c1cc2c(CO)cnc(C)c2oc1=N	none
Cn1c(-n2c(-c3ccco3)nc3ccccc3c2=O)nc2ccccc21	none
CCOc1ccc(-c2nnc(N)o2)cc1	none
c1ccn2c(Cc3nnc4ccccn34)nnc2c1	none
COc1cccc2cc(NC(=O)C3CCCCC3)c(=O)oc12	none
C1=C(C(c2nnnn2C2CCCCC2)N2CCCCC2)COc2ccccc21 (centres undefined)	none
Cc1cc(F)ccc1S(=O)(=O)Nc1ccccc1C(=O)Nc1ccc2[nH]c(=O)[nH]c2c1	none
COC(=O)c1oc2ccc(Br)cc2c1NC(=O)c1ccccc1	none
O=C(NCCSc1ccccc1)c1cccnc1	none
CCN(C(=O)c1cc(Cl)ccc1OC)C1CCCCC1	none
Cc1csc2nc(CNS(=O)(=O)c3ccc4c(c3)CCCC4)cn12	none
CCCCN(CC)CCNS(=O)(=O)c1ccc2c(c1)oc(=O)n2C	none
COc1ccc(CNc2nc3c(c(=O)n(Cc4ccc(F)cc4)c(=O)n3C)n2C)cc1	none
COc1ccc(N2CCN(C(c3cccs3)C(C)NC(=O)c3ccco3)CC2)cc1 (centres undefined)	none
COc1ccc(-n2ncc3c(NCc4ccccn4)ncnc32)cc1	none
C=CCn1c(C)cc(C(=O)CSc2nnc(NCc3ccccc3)s2)c1C	none
CC(=O)Nc1ccccc1OCC(=O)c1cc(C)n(Cc2cccs2)c1C	SF-1 inh 70
CC(=O)N=C(N)Sc1nc2ccccc2[nH]1	none
C=CCNC(=O)NS(=O)(=O)c1ccc(C)cc1	none
c1ccc(-c2csc(Nc3cccnc3)n2)nc1	none
Nc1nc2ccccc2n1/N=C/c1ccc(Br)cc1	none
CCCC(=O)Nc1cccc(C(=O)Nc2nccs2)c1	none
CCOC(=O)c1sc(NC(=O)c2ccc3ncsc3c2)nc1C	none
COc1cccc(N2CCN(c3ncnc4c3[nH]c3ccccc34)CC2C)c1 (centres undefined)	SF-1 inh 85
CCN=C1SC(C(=O)Nc2cccc(OCC)c2)CC(=O)N1CC (centres undefined)	none
CC(=O)Nc1ccc(SCC(=O)c2cc(C)n(Cc3cccs3)c2C)cc1	SF-1 inh 58
Cc1sc(NC(=O)c2ccco2)c(C(c2cccnc2)N2CCN(c3ccc(F)cc3)CC2)c1C (centres undefined)	SF-1 inh 48
CCOC(=O)N1CCN(S(=O)(=O)c2ccc3c(c2)CCN3C(=O)CC)CC1	none
CN=c1scc(C)n1/N=C/c1ccc(O)cc1	none
CCOC(=O)COc1nc(Nc2ccccc2C)nc(N(C)C)n1	none
O=C(c1ccccc1)C(CCC(CN1CCOCC1)C(=O)c1ccccc1)CN1CCOCC1 (centres undefined)	SF-1 inh 74
O=C(c1ccc(NC2=NC3CS(=O)(=O)CC3S2)cc1)N1CCc2ccccc2C1 (centres undefined)	none
COc1cc2c(cc1NC(=O)c1ccc3c(c1)OCO3)oc1ccccc12	none
O=C(NCCOc1ccccc1)c1ccc2c(c1)OCO2	SF-1 inh 59
CCOc1ccc(-c2noc(CCC(=O)O)n2)cc1	SF-1 inh 53
O=C(O)c1oc2ccccc2c1CN1CCN(c2ccccc2)CC1	none
COc1cccc(N2CCN(c3ncnc4c3[nH]c3ccc(F)cc34)CC2C)c1 (centres undefined)	SF-1 inh 96
O=C(CCSc1ccccc1)N1CCOCC1	none
O=C(Nc1nc(-c2ccc(Cl)s2)cs1)c1ccncc1	SF-1 inh 63
COc1cc2c(cc1NC(=O)CSc1nnnn1-c1ccccc1)oc1ccccc12	SF-1 inh 84
Cc1ccc(N2C(N)=NC(N)=NC23CCCC3)c(C)c1	none
NC(=O)C1CCN(CCC(=O)Nc2cccc(Cl)c2)CC1	none
CCOC(=O)c1ccc(N2CC(O)=C(c3nc4ccccc4c(=O)[nH]3)C2=N)cc1	none
COCCCN(C(C)=O)c1nc(-c2ccc(OC)cc2)cs1	none
COc1cccc(NC(=O)N2CCN(c3cccc(C)c3)C(C)C2)c1 (centres undefined)	none
Cc1cnc(NC(=O)c2ccco2)s1	none
CCSc1nnc(NC(=O)c2nn(C(C)C)c(=O)c3ccccc23)s1	none
COc1cccc2sc(Nc3nc(-c4ccccn4)cs3)nc12	SF-1 inh 96
CCOC(=O)C1CCN(Cc2ccc(O)c3ncccc23)CC1	SF-1 inh 77
CCOC(=O)c1ccc(NC(=O)N(CC)CC)cc1	none
O=C1c2ccccc2C(=O)N1CCCn1nnc(-c2ccc(N3CCOCC3)cc2)n1	none
CCOc1cccc(C(=O)Nc2cccc(-c3nnc(-c4ccc(C)cc4)o3)c2)c1	none
COc1cc(SC)ccc1C(=O)Nc1ccccc1C#N	none
Cc1ccsc1C(=O)OCC(=O)Nc1sccc1C(N)=O	none
Cc1ccc(NC(=O)CS(=O)CC(=O)NCC2CCCO2)cc1 (centres undefined)	none
Cc1ccc(-c2csc3ncnc(Sc4nnc(CN5CCCCCC5=O)o4)c23)cc1	SF-1 inh 71
O=C(CCOc1ccccc1)Nc1ccc(S(=O)(=O)N2CCCC2)cc1	none
Cn1cnnc1SCc1ccc(-c2ccc(Br)cc2)o1	none
COc1cc2c(cc1NC(=O)CSCC(=O)O)oc1ccccc12	none
O=C(c1ccccc1)c1ccccc1C(=O)N1CCOCC1	none
CC(C)CCNC(=O)C1CCN(S(=O)(=O)c2ccc3c(c2)CCC(=O)N3)CC1	none
Cc1csc(NC(=O)c2sc3nc(-c4cccs4)ccc3c2N)n1	none
COc1ccccc1NC(=O)C1C2C=CC3(CN(Cc4cccnc4)C(=O)C13)O2 (centres undefined)	none
Cn1c(SCc2ccc(F)cc2)nnc1-c1cccs1	none
Cn1c(=O)c2cc(S(=O)(=O)NCCC(=O)NCCC3=CCCCC3)ccc2n(C)c1=O	none
CC(=O)C1(C)OC(N)=C(C#N)C(c2ccccc2)C1(C#N)C#N (centres undefined)	none
O=c1cc(N2CCC(Cc3ccccc3)CC2)[nH]c(=O)n1C1CCCCC1	none
COc1ccc(-c2nc(C#N)c(NCCc3ccccc3)o2)cc1OC	none
Cc1ccc(NC(=O)CSC2=C(C#N)C(c3ccc4c(c3)OCO4)C3=C(CCCC3=O)N2)c(C)c1 (centres undefined)	none
CCOC(=O)C1CCCN(c2nc(C)nc3c2oc2ccccc23)C1 (centres undefined)	none
O=C(CSc1nnc(Cc2cc(=O)[nH]c(=O)[nH]2)n1-c1ccc(F)cc1)N1CCCCC1	none
CCc1sc(C(=O)N2CCN(S(C)(=O)=O)CC2)cc1Br	none
CCOC(=O)N1CCC(NC(=O)c2cccnc2SC)CC1	none
COc1ccc(CC(=O)Nc2cccc(-c3nnc(-c4cccc(C)c4)o3)c2)cc1OC	SF-1 inh 93
Cc1ccc(-c2noc(CCCC(=O)N3CCOCC3)n2)cc1	none
CC(C)(C)c1ccc(-c2cc(N)n[nH]2)cc1	SF-1 inh 48
O=c1[nH]c2ccc(Br)cc2c(-c2ccccc2)c1CN1CCOCC1	none
c1coc(CNc2nc3sc4c(c3c3ncnn23)CCCC4)c1	none
COC(=O)C(C)Oc1ccc2c3c(c(=O)oc2c1)CCCCC3 (centres undefined)	none
COc1cc2c(cc1NC(=O)c1cncc(Br)c1)oc1ccccc12	none
CN(C)c1ccc(NC(=O)Nc2cccc(Cl)c2)cc1	none
c1csc(CCNc2ncnc3sc4c(c23)CCC4)c1	SF-1 inh 76
CCOc1cc(CNC(=O)CN2C(=O)c3ccccc3S2(=O)=O)ccc1OC	none
CCOC(=O)C1CCN(S(=O)(=O)c2c(C)[nH]c(=O)[nH]c2=O)CC1	none
CCOC(=O)c1sc(Nc2nc3c(OC)cccc3s2)nc1C	none
C=CCn1c(C)cc(C(=O)CSc2nnc(Cc3ccccc3)o2)c1C	none
CCOC(=O)CSC(CC)C(=O)Nc1nnc(CC)s1 (centres undefined)	none
COc1ccc(-c2ccc(CCC(=O)O)n2C(C)C)cc1	none
Clc1ccc(OCCN2CCN(c3ncnc4sccc34)CC2)cc1	SF-1 inh 90
OCC1(C2=NOC(O)(C(F)(F)F)C2)CCCCC1 (centres undefined)	none
Cc1csc(SCC(=O)c2cc(C)n(Cc3cccs3)c2C)n1	SF-1 inh 60
Cc1ccc(OCc2nc(-c3ccccc3)no2)c(C)c1	none
